Screening data as filed in PubChem.
The list is not random: actives were taken first. Their share in the collection is about 12%.
L3MBTL1 inh = qHTS Assay for the Inhibitors of L3MBTL1; 230,000 compounds, 0.66% hits; Lethal(3)malignant brain tumor-like protein 1 (Homo sapiens), Q9Y468; AlphaScreen L3MBTL1–H3K9me1 peptide binding; AID 485360, 2010; Potency, µM (series often up to 57.1 µM), inactives show at the top dose activity, negative = inhibition, actives largely listed as inhibitors; note: % is set by controls: 0 for no effect and ±100 for the full control effect; nearly all actives have a fitted effect of over 60% in size
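L3MBTL1 (50 nM) pre-complexed 30 min with biotinylated H3(1-15)K9me1 peptide (75 nM), then compounds added for 30 min at room temperature; AlphaScreen streptavidin donor/nickel chelate acceptor beads (10 ug/mL final) read after 30 min dark incubation.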
JMJD2A Tudor = qHTS Assay for Inhibitors of JMJD2A-Tudor Domain; AlphaScreen JMJD2A-Tudor / H3K4me3 peptide binding; Potency, µM (doses to about 114 µM), for the others: top-dose activity change, negative = inhibition, usual class: inhibitors; 390,000 compounds, 4.4% hits; AID 504339, 2011; note: % is set by controls: 0 for no effect and ±100 for the full control effect; nearly all actives have a fitted effect of over 50% in size
G9a block = qHTS Assay for Inhibitors of Histone Lysine Methyltransferase G9a; Histone-lysine N-methyltransferase EHMT2 (Homo sapiens), Q96KQ7; G9a H3K9 monomethylation, AlphaScreen, 2 h; Potency, µM (series often up to 102 µM), for inactives: at the highest dose activity, negative = inhibition, usual class: inhibitors; 350,000 compounds, 8.8% hits; note: % is set by controls: 0 for no effect and ±100 for the full control effect; nearly all actives have a fitted effect of over 75% in size
Target sequence (Q96KQ7 913-1193 limits assumed): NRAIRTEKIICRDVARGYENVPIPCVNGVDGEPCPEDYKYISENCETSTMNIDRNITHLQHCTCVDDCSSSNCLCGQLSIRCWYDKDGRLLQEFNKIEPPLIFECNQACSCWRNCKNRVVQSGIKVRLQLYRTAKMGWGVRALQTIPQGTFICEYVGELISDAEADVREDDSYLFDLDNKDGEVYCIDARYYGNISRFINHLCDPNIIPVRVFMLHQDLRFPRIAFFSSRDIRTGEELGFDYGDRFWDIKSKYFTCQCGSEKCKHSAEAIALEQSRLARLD
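Compounds were preincubated with 20 nM G9a for 15 min, after which biotinylated H3K9 peptide (500 nM) and SAM (20 uM) started a 2 h room-temperature reaction. Monomethylated product was quantified by antibody-based AlphaScreen chemiluminescence.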
BAZ2B block = qHTS Assay for Inhibitors of BAZ2B; Bromodomain adjacent to zinc finger domain protein 2B (Homo sapiens), Q9UIF8; AlphaScreen BAZ2B-H3K14Ac peptide displacement; Potency, µM (top dose mostly 114 µM), inactives show top-dose activity change, negative = inhibition, hits mostly inhibitors; 360,000 compounds, 4.4% hits; AID 504333, 2011; note: % is set by controls: 0 for no effect and ±100 for the full control effect; nearly all actives have a fitted effect of over 60% in size
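AlphaScreen displacement of biotin-H3(5-23)K14Ac peptide (50 nM final) from BAZ2B (50 nM final) in PBS pH 7.4, 0.01% Tween-20; complex preformed 30 min RT, then compounds (top 110 uM) 30 min RT, beads 20 min dark.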
HP1b binding inh = HTS for Inhibitors of HP1-beta Chromodomain Interactions with Methylated Histone Tails. Potency, µM (top dose mostly 114 µM), for the others: top-dose activity change, negative = inhibition, most hits filed as inhibitors. 390,000 compounds, 0.56% hits. AlphaScreen HP1-beta / biotin-H3K9me3 peptide binding; note: nearly all actives have a fitted effect of over 70% in size
Target sequence (P83916 whole entry, looked up): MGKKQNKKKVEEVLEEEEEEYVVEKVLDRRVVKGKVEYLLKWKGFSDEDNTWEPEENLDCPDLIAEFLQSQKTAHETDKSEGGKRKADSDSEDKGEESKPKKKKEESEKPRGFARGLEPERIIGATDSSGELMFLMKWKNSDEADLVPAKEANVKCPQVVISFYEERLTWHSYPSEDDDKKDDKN
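Compound inhibition of the preformed complex between 50 nM HP1-beta and 50 nM biotinylated H3K9me3 peptide was read by AlphaScreen. Buffer was PBS pH 7.4 with 0.01% Tween-20. Incubations ran 30 min at room temperature, with 10 ug/mL donor/acceptor beads.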
Sfp inh = qHTS Assay for Inhibitors of Bacillus subtilis Sfp phosphopantetheinyl transferase (PPTase); 4'-phosphopantetheinyl transferase ffp (Bacillus subtilis), Q9F4F7; Biochemical Sfp PPTase activity, qHTS; Potency, µM, for the others: largest response in the series, negative = inhibition, usual class: inhibitors; 310,000 compounds, 3.5% hits; AID 1490, 2009;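 note: the enzyme is Sfp with the accession as filed and its product quenches rhodamine fluorescence; 0% = enzyme reaction without inhibitor and -100% = no enzyme wells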
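Sfp 15 nM + cpd, 15 min RT; start w/ rhodamine-CoA 5 uM, BHQ-2-YbbR 12.5 uM (final); 50 mM Hepes pH 7.6, 10 mM MgCl2, 0.01% NP-40, 0.01% BSA; read 525/598 nm at 0 and 30 min.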
Active calls of the source: *; ? = inconclusive; nt = not tested or not shown; [ ] = another dose, or the depositor's remark. Calls come from the whole dose curve; as a rule, active = well fitted curve in the direction sought with a large enough effect; inconclusive = small, poorly fitted or top-dose-only effect, or another doubt; inactive = no such curve, though single readings can be large; an effect the other way counts as inactive or inconclusive. Potency is the fitted concentration of half-maximal effect.

SMILES	L3MBTL1 inh	JMJD2A Tudor	G9a block	BAZ2B block	HP1b binding inh	Sfp inh
COc1ccc(N2C(=O)[C@@H]3[C@H](C2=O)[C@H]2c4ccccc4C=CN2[C@@H]3C(=O)Nc2ccccc2)cc1	nt	?	8.9µM*	-31%	5%	-5%
O=C(CSc1cn(CC(=O)N2CCCCC2)c2ccccc12)NCC1CCCO1 (configuration not stated)	?	50µM*	-37%	-16%	-22%	14%
C#CCOCCOCCOCCNc1nc(N2CCN(C(=O)[C@H](CO)n3cc([C@@H](N)C(C)C)nn3)CC2)nc(N2CCN(C(=O)[C@H](CCCCN)n3cc([C@@H](N)[C@H](C)CC)nn3)CC2)n1	8%	-4%	nt	nt	39%	nt
COc1cccc(-c2nc(N3CCC(C)CC3)c3ccccc3n2)c1O	-4%	56µM*	35µM*	?	-44%	?
CCOc1ccc(N2C(=O)CC(SCCN)C2=O)cc1 (configuration not stated)	4%	-29%	18µM*	-32%	23%	?
COc1nccnc1NS(=O)(=O)c1ccc(NC(=S)NC(=O)c2ccc(F)cc2)cc1	-1%	-29%	?	-39%	-12%	50µM*
CCNc1ncc2nc(-c3ccccc3)c(=O)n(-c3ccc(OC)cc3)c2n1	nt	nt	4%[12.7 µM]	nt	nt	6%
O=C(c1ccncc1)c1ccc(N2CCN(C3CC(=O)N(Cc4cccs4)C3=O)CC2)cc1 (configuration not stated)	-4%	-17%	1%	-17%	41%	9%
CCOc1ccc(N2C(=O)c3cccnc3C2Nc2ccc(F)cc2)cc1 (configuration not stated)	32%	-27%	56µM*	36%	3%	-18%
COc1ccc(C(=O)CC(Nc2ccc([N+](=O)[O-])cc2)c2ccc(OC)cc2)cc1 (configuration not stated)	-11%	?	?	-11%	-21%	8%
Cc1ccc(CNC(=O)/C=C/c2ccc(Br)o2)cc1	0%	-2%	1.4µM*	?	16%	28µM*
CCOc1ccc2ncc(S(=O)(=O)c3ccccc3)c(N3CCN(c4ccc(OC)cc4)CC3)c2c1	-4%	?	?	10µM*	?	-3%
COCCCNC(=O)C(=O)C1C(=O)Nc2ccccc21 (configuration not stated)	-1%	-29%	40µM*	-35%	3%	11%
O=C(O)CCCN1C(=O)/C(=C/c2ccc(-c3nc4ccccc4s3)o2)SC1=S	?	10µM*	?	10µM*	16µM*	40µM*
C(=Nc1cccc2c(N=Cc3ccco3)cccc12)c1ccco1	-15%	-32%	40µM*	28µM*	-5%	-11%
O=C(NNc1nc2ccccc2s1)Nc1ccccc1	-1%	-21%	2%[59 µM]	-34%	21%	3%
Cc1ccc2c(c1)c(=O)c1c3n2CCN(C(=O)CCl)C3CC1 (configuration not stated)	nt	?	11µM*	40µM*	-9%	79µM*
O=c1c(-c2ccc(F)cc2)nc2cnc(Nc3ccccc3)nc2n1C[C@H]1CCCO1	nt	nt	8%[0.501 µM]	nt	nt	2%
COc1cc(/C=C2/C(=O)N(c3ccc(C(=O)O)cc3)N=C2C)cc(OC)c1O	nt	-22%	40µM*	?	?	40µM*
Cc1ccc(O)c(C(=O)c2cnn(-c3ccccc3)c2)c1	nt	16µM*	-3%[2.33 µM]	-6%	-6%	-16%
CC1CCN(C(=O)c2ccc3c(c2)N(Cc2ccccc2F)C(=O)c2ccccc2S3(=O)=O)CC1	nt	-21%	-7%[59 µM]	-38%	18%	nt
COC(=O)C1C(c2ccc(OC)c(OC)c2)NC(c2ccc(OC)c(OC)c2)C(C(=O)OC)S1(=O)=O (configuration not stated)	-7%	-15%	-45%[59 µM]	-4%	10%	?
O=C(COc1ccccc1F)Nc1ccc(OCc2cc(=O)n3ccccc3n2)cc1	nt	5%	-2%[59 µM]	-5%	5%[57 µM]	nt
COc1ccccc1N1CCN(C(=O)c2cc3c(=O)n(Cc4cccs4)ccc3nc2C)CC1	nt	-21%	5%[59 µM]	?	5%	nt
CC(=O)N(C1=C(N2CCOCC2)C(=O)c2ccccc2C1=O)c1ccc(C(=O)O)cc1	-16%	-20%	40µM*	-37%	37%	-12%
SMILES	L3MBTL1 inh	JMJD2A Tudor	G9a block	BAZ2B block	HP1b binding inh	Sfp inh
O=C(O)CN1CCCC1=Nc1ccccc1	nt	-15%	?	89µM*	38%	12%
Cc1ccccc1NC(=S)N(Cc1ccco1)C(C)c1ccccn1 (configuration not stated)	nt	-21%	0%	-1%	15%	79µM*
CCCCS(=O)(=O)N1CCc2nc(COc3ccccc3)c3c(c2C1)CO[C@@H](C)C3	nt	nt	nt	nt	nt	11%
CC(C)OC(=O)c1ccccc1C(=O)c1ccc(N)c([N+](=O)[O-])c1	-7%	-30%	13µM*	-26%	0%	7%
c1ccc(-c2csc(N3CCOCC3)n2)cc1	nt	-32%	29%[12.7 µM]	-37%	-5%	-9%
Cc1ccc(-n2nc(C)cc2NC(=O)c2ccc(C)s2)cc1	nt	7%	79µM*	10%	26%	-4%
COCc1nnc(NC(=O)C2CCN(C(=O)c3ccco3)CC2)s1	nt	13%	13µM*	-2%	-16%	50µM*
O=C(NCc1ccccc1)c1sc(=S)n2c1[nH]c(=O)c1ccccc12	0%	?	28µM*	45µM*	-22%	8%
O=C1C=C(N2CCN(c3ccccn3)CC2)C(=O)c2c(O)ccc(O)c21	nt	32µM*	nt	nt	?	nt
Clc1ccc(Nc2ccccc2)nn1	5%	-5%	-3%	2%	7%	7%
CC(NC(N)=O)C(=O)Nc1ccc(Cl)c(S(=O)(=O)Nc2ccc(Cl)cc2)c1 (configuration not stated)	10%	-14%	-9%	-6%	28%	13%
C=CCc1cccc2cc(C(=O)O)c(=O)oc12	nt	-5%	-12%	-38%	11%	13%
O=C(CC1C(=O)NCCN1Cc1ccccc1C(F)(F)F)NC1CCC1 (configuration not stated)	nt	-7%	nt	-13%	27%	-7%
Cc1cccc(N2CCN(C(=O)C3CCN(S(=O)(=O)c4c(C)noc4/C=C/c4ccccc4F)CC3)CC2C)c1 (configuration not stated)	nt	-15%	-6%[59 µM]	-19%	16%[57 µM]	nt
O=c1[nH]c(SCc2cccc(Cl)c2)nc2c1CCC2	nt	-4%	-45%[59 µM]	-2%	39%	nt
COc1cc([N+](=O)[O-])cc(/C=N/NC(=O)c2cncc(Br)c2)c1O	?	20µM*	nt	10µM*	14%	-4%
Cc1cnc(C(=O)Nc2nnc(C3CC3)s2)cn1	8%	-7%	5.6µM*	?	17%	?
C=CCNCCCOc1ccc(Cl)cc1Br	7%	10µM*	?	-34%	4%	-7%
